Sampled rows, rich in hits. Any-hit rate of the full collection: about 1.1%.
SNCA expr inhib: Primary qHTS assay for inhibitors of alpha-synuclein gene (SNCA) expression; Potency, µM (doses to about 57.2 µM), without a hit: at the top dose activity change, negative = inhibition, actives largely listed as inhibitors; HEK-293 SNCA-luciferase knock-in, luminescence, 24 h; hit rate 0.17% among 140,000; AID 1671194, 2021;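 also: potency is read from the fitted curve at half-maximal effect; plate controls were DMSO cells for no effect and cell-free wells for full effect; nearly all actives have a fitted effect of over 45% in size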
IP6K1 inh: Primary qHTS assay for small molecule inhibitors of Inositol hexaphosphate kinase 1 (IP6K1). activity change, % (series mostly up to about 58 µM). hit rate 0.81% among 140,000. IP6K1 kinase, ADP-Glo luminescence, 2 h; active compounds read low. Inositol hexakisphosphate kinase 1 (Homo sapiens), Q92551. AID 1645851, 2021; in the data active = activity change below about -25%; also: % is scaled to controls: 0 for no effect and ±100 for the full control effect
Target sequence (Q92551 whole entry, looked up): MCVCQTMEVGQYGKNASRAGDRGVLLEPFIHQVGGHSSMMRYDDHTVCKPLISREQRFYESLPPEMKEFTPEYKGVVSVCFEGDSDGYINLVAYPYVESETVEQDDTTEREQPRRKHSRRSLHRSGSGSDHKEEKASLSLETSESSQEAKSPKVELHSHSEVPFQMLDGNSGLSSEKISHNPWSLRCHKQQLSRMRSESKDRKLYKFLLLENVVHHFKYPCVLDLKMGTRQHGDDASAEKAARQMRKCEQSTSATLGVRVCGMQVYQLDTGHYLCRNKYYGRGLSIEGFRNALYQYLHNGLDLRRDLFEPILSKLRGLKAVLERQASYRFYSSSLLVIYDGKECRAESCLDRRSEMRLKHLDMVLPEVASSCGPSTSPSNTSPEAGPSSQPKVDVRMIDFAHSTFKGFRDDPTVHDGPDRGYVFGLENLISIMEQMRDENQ
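ADP-Glo luminescence measures ADP made by human IP6K1 during a 2 h RT reaction with ATP/IP6 (mix at 1.3 mM/130 uM); top library doses 57.5 and 19.1 uM final.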
GPT2 inhibitor: Primary qHTS assay for inhibitors of Glutamate pyruvate transaminase 2 (GPT2); Recombinant GPT2, coupled pyruvate oxidase/HRP Amplex Red fluorescence; Potency, µM (titrated, usually from 57.7 µM), without a hit: at the top dose activity change, negative = inhibition, actives largely listed as inhibitors; hit rate 0.25% among 100,000; AID 1671188, 2021; also: potency is read from the fitted curve at half-maximal effect; % is scaled to controls: 0 for no effect and ±100 for the full control effect; nearly all actives have a fitted effect of over 60% in size
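Recombinant GPT2 (10ng/uL) with 250uM a-KG and 2mM L-alanine, 30 min at room temperature, in HEPES pH 7.5 buffer. Pyruvate detected by pyruvate oxidase/HRP/Amplex Red fluorescence after 30 min in the dark; AOA (50uM) as positive control.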
HEK293 viab: GF-AFC viability counterscreen for inhibitors of alpha-synuclein gene (SNCA) expression; AID 1671193, 2021; HEK-293-SNCA-luc viability, GF-AFC fluorescence, 24 h; Potency, µM (series often up to 57.1 µM), for the others: top-dose activity change, negative = cytotoxicity, most hits filed as cytotoxic; hit rate 0.12% among 150,000;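 also: potency is read from the fitted curve at half-maximal effect; 0% = DMSO-treated cells and -100% = medium-only wells without cells; nearly all actives have a fitted effect of over 30% in size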
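Cytotoxicity counterscreen: after 24 h compound treatment of genome-edited SNCA-luciferase HEK-293 cells, live-cell protease substrate GF-AFC read by fluorescence after 30 min; activity scaled between DMSO (0%) and medium-only (-100%), curves Hill-fitted.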
GPT2 inh cnf: Confirmatory qHTS assay for inhibitors of Glutamate pyruvate transaminase 2 (GPT2) | shares compounds with GPT2 inhibitor | AID 1671187, 2021 | GPT2 enzyme, coupled Amplex Red pyruvate fluorescence | Potency, µM, most hits filed as inhibitors | hit rate 90% among 95
Numbers without * were called inactive; i = inactive; ? = inconclusive; · = not tested or not shown; ! = a repeat was not active. Unless noted, calls follow the shape of the dose curve; as a rule, active = well fitted curve in the direction sought with a large enough effect; inconclusive = small, poorly fitted or top-dose-only effect, or another doubt; inactive = no such curve, though single readings can be large; an effect the other way counts as inactive or inconclusive.

SMILES	SNCA expr inhib	IP6K1 inh	GPT2 inhibitor	HEK293 viab	GPT2 inh cnf
Cc1ccc(-c2noc(-c3ccc(N4CCCCC4)c([N+](=O)[O-])c3)n2)cc1	-4%	-4	·	-6%	·
COc1ccc(Nc2cc(C(=O)NCc3cccnc3)c3c(c2)ncn3C)cc1	·	·	·	·	3.1*
CC(=O)NCCNc1nc(-c2ccc(C(=O)N(C)C)cc2)nc2ccccc12	45%	·	·	-8%	·
O=C(O)C=Cc1ccc(O)c(O)c1	-4%	·	4.3µM*	-2%	3.4*
Cc1ccccc1CNC(=O)c1cc2cccc3c2n1CC(C)S3 (stereo not given)	-29%	26	·	4%	·
Cc1ccc(CSc2ncc(Cl)c(C(=O)Oc3ccccc3F)n2)cc1	-5%	-24	·	9%	·
Cc1ccccc1Nc1c(-c2ccc(N3CCOCC3)cc2)nc2ccccn12	?	-9	·	-9%	·
O=C(O)c1cc(-c2cncnc2)cc(S(=O)(=O)N2CCCCCC2)c1	5%	0	2%	-9%	·
c1ccc2c(CCNc3ccc(Nc4ccncc4)cc3)c[nH]c2c1	?	23	14µM*!	-12%	4.9*
COc1ccc(CNC(=O)N2CCOc3ccc(N(C)C)cc3C2)cc1	13%	0	1.8µM*	-14%	0.86*
